This assay relates to Leishmania donovani. The assay can be described thus: Leishmania intramacrophage assay. In kind it is functional, organism-based. On the set-up: scale not given: in the data most compounds retested in dose-response had high values.

About 1,000 (1.4%) of roughly 69,000 compounds showed an effect of 50% or more. The list comes from a sample in which strong results are over-represented; it also holds similar structures and randomly drawn compounds.

For the compound `O=C(O)C(F)(F)F.O=C(c1cc(C2CC2)on1)N1C[C@@H]2COC[C@]2(COc2cccnc2)C1`, the “Percent Effect” value (30.3 µM, […]) came to 50.64%.
Same read-out and setting: then `CC(C)(C)c1cc(CN2C[C@H]3CC[C@@H]2CN(Cc2ccccn2)C3)n[nH]1`, with 4.97%.
Same read-out and setting: the result for `CC(C)N(C)S(=O)(=O)N(Cc1cccs1)CC1CCCO1` (centres undefined) reads -50.49%; that for `CC(C)c1cc(NCc2csc(N(C)C)n2)nc(N)n1`, 41.43%; that for `CC(C)c1nc(CNc2ccc(CNS(C)(=O)=O)cc2)cs1`, 21.12%.
In the case of `CC(C)c1cc(NCc2csc(C(C)C)n2)nc(N)n1`, where the note is “30.3 µM, […]”, the “Percent Effect” value is recorded as 50.61%.
For `Cn1cc(CN2CCC3(CCCN(Cc4ccccn4)C3)CC2)cn1`, for the setting “30 µM, 30.03 µM”, the “Percent Effect” value is 51.96%.
As to `Cn1cc(CN2CCCC3(CCN(C(=O)c4cnccn4)C3)C2)cn1.O=C(O)C(F)(F)F.O=C(O)C(F)(F)F` (centres undefined), where the note is “30.3 µM, […]”, the “Percent Effect” value is on record as 26.24%.
Still for that read-out and setting: the result for `Cn1cc(CN2CCC3(CC2)CCN(Cc2ccccn2)CC3)cn1` reads -5.313%; that for `Cc1cccc(CN2CCC3(CCCN(Cc4cnn(C)c4)C3)C2)n1.O=C(O)C(F)(F)F.O=C(O)C(F)(F)F` (centres undefined), 37.49%; that for `Cn1cc(CN2CCCC23CCN(C(=O)c2ccccn2)CC3)cn1.O=C(O)C(F)(F)F`, -2.86%.
The same measure, in the same setting: the result for `Cc1cnc(C(=O)N2CCC3(CCCN(c4nncs4)C3)C2)cn1` (centres undefined) reads 29.83%; that for `O=C(O)C(F)(F)F.O=C(c1ccccn1)N1CCC2(CCCN(c3nncs3)C2)C1` (centres undefined), 54.23%.
Turning to `O=C(O)C(F)(F)F.O=C(c1ccco1)N1CCCC2(CCN(c3nncs3)C2)C1` (centres undefined), the “Percent Effect” value (30.3 µM, […]) is given as 36.42%.
Same read-out and setting: the result for `Cn1cc(CN2CCCC3(CCN(C(=O)c4ccccn4)C3)C2)cn1.O=C(O)C(F)(F)F.O=C(O)C(F)(F)F.O=C(O)C(F)(F)F` (centres undefined) reads 77.43%.
On the same count and under the same terms, then `CCOc1ccc(NC(=O)N(C)Cc2cnn(C)c2)c(C)c1`, with 28.5%.
With `CC(C)N1CCO[C@H]2CN(C(=O)c3ccoc3)C[C@H]21.O=C(O)C(F)(F)F`, under “30 µM, 30.03 µM”, the “Percent Effect” value was -20.99%.
The same measure, in the same setting: the result for `Cn1cnc2c1C(COCc1cccnc1)N(Cc1ccccn1)CC2` (centres undefined) reads 6.459%.
Turning to `CC(C)(C)c1n[nH]c(C2CN(Cc3nnc(C4CCC4)o3)CCO2)n1` (centres undefined), the “Percent Effect” value (30 µM) amounted to 11.21%.
As for `CCN(C)c1ncnc2c1CCN(Cc1ccncc1)CC2.O=C(O)C(F)(F)F.O=C(O)C(F)(F)F.O=C(O)C(F)(F)F`, the “Percent Effect” value (30.3 µM, […]) was 31.79%.
Regarding `CCn1cc(CN(C)S(=O)(=O)c2ccccc2)cn1`, the “Percent Effect” value (30.3 µM, […]) turned out to be 11.15%.
On the same count and under the same terms, the result for `CCn1cc(CN(C)S(=O)(=O)c2cnn(C)c2)cn1` reads 50.44%.
Turning to `CCn1cc(CN(C)S(=O)(=O)c2ccc(Cl)cc2)cn1`, the “Percent Effect” value (30 µM, 30.03 µM) worked out at 2.361%.
On to `C[C@@H]1CN(Cc2ccoc2)C[C@]12CCN(CC(=O)N(C)C)C2=O.O=C(O)C(F)(F)F`, for which, under “30.3 µM, […]”, the “Percent Effect” value worked out at 1.993%.
Take `NC(=O)c1ccnc(N2CCCC(CO)(Cc3ccc(F)cc3)C2)c1` (centres undefined): under “30.3 µM, […]”, the “Percent Effect” value was determined as 16.75%.
On the same count and under the same terms, the result for `O=S(=O)(CCCN1CCOC(Cn2cccn2)C1)c1ccccc1` (centres undefined) reads 8.687%; that for `Cc1noc([C@H]2COC[C@H]3CN(C(=O)Cc4cccc(F)c4)C[C@H]32)n1`, 29.86%.
Take `Cc1noc(C)c1CN(C)C(=O)c1cnc(C2CC2)nc1O`: the “Percent Effect” value (30.3 µM, […]) is 65.78%.
Turning to `Cc1noc(C)c1CN(C)C(=O)c1ccc(NC2CC2)nc1`, the “Percent Effect” value (30 µM, 30.03 µM) is 24.65%.
On to `Cc1noc(C)c1CN(C)C(=O)c1ccc(O)nc1`, for which the “Percent Effect” value (30 µM) was 24.33%.
Regarding `CSCC(=O)N1C[C@H]2CC[C@@H]1CN(Cc1ccccc1)C2`, the “Percent Effect” value (30 µM, 30.03 µM) is 50.94%.
Same read-out and setting: the result for `O=C(CSc1ncccn1)N1C[C@H]2CC[C@@H]1CN(Cc1ccncc1)C2` reads 54.88%.
Same read-out and setting: the result for `O=C(CSc1ccncc1)N1C[C@H]2CC[C@@H]1CN(Cc1cccnc1)C2` reads 35.98%.
Take `CCOC(=O)N1C[C@H]2CC[C@@H]1CN(Cc1ccccc1)C2`: the “Percent Effect” value (30.3 µM, […]) came to 27.53%.
On the same count and under the same terms, then `O=C(CSc1ccccc1)N1C[C@H]2CC[C@@H]1CN(Cc1ccncc1)C2`, with 14.29%; and `O=C(CC(F)(F)F)N1C[C@H]2CC[C@@H]1CN(Cc1ccccc1)C2`, with 17.26%.
The same measure, in the same setting: then `[O-][S+](Cc1c(F)cccc1Cl)Cc1nnnn1C1CC1` (centres undefined), with -31.87%.
`COCCC(C)NC(=O)c1cc(Br)c2c(c1)OCCO2` (centres undefined): the “Percent Effect” value (30 µM) was found to be 12.78%.
For `Cc1nc(COc2cccc(C#N)c2)no1`, for the setting “30 µM, 30.03 µM”, the “Percent Effect” value is reported as -12.6%.
For `Cc1n[nH]c(C2CN(CC(=O)NCCc3ccccc3C)CCO2)n1` (centres undefined), the “Percent Effect” value (30.3 µM, […]) is on record as -38.97%.
On the same count and under the same terms, then `CCCc1cncnc1N1CCC(NCc2ccncc2)CC1`, with -13.54%; and `CCCc1cncnc1N1CCC(NCc2cc3ccccc3[nH]2)CC1`, with 84.37%.
Still for that read-out and setting: the result for `CCCc1cncnc1N1CCC(NCc2ccc(O)cc2)CC1` reads -3.143%.
Still for that read-out and setting: the result for `CC(=O)N1CCN(c2cc(C3CN(C(C)=O)CCO3)nc(C)n2)CC1` (centres undefined) reads 2.386%; that for `CC(C)c1ccc(C#N)c(N2CC(C)(C)[C@@](C)(O)C2)n1`, 3.251%.
Consider `Cc1cc(C)n(CC2CN(CCOc3ccccc3C#N)CCO2)n1` (centres undefined), for which the “Percent Effect” value (30 µM) is reported as 10.79%.
`CCn1ncc2c1C(COC)CN(Cc1ccc(F)cc1)C2.O=C(O)C(F)(F)F.O=C(O)C(F)(F)F` (centres undefined): the “Percent Effect” value (30.3 µM, […]) was -25.2%.
Regarding `CCn1ncc2c1C(COC)CN(c1ncc(F)cn1)C2.O=C(O)C(F)(F)F.O=C(O)C(F)(F)F` (centres undefined), the “Percent Effect” value (30.3 µM, […]) turned out to be 50.28%.
On the same count and under the same terms, the result for `COCC1CN(c2ncc(F)cn2)Cc2cnn(C)c21.O=C(O)C(F)(F)F.O=C(O)C(F)(F)F` (centres undefined) reads 22.2%.

The values are drawn from ChEMBL document CHEMBL3988442, “University of Dundee, Small-Polar-MMV Screening Library” (2021).
